# The full list was thinned out, with hits kept by preference.
# ROC1-CUL1 inh: inhibitors of human ROC1-CUL1 ubiquitin ligase activity | E3 ubiquitin-protein ligase RBX1 (Homo sapiens) + Cullin-1 (Homo sapiens), P62877+Q13616 | in vitro K48 di-Ub FRET, acceptor:donor ratio, 45 min | inhibition, % at 10 µM | 0.6% of 140,000 active | AID 1347404, 2020; in the data active = inhibition above about 25%
# * = called active by the depositor.
SMILES,ROC1-CUL1 inh
CCOC(=O)C(Nc1ncccn1)(NS(=O)(=O)c1ccccc1)C(F)(F)F (stereo not given),14
Cc1nc(SCC#CCO)n(-c2ccccc2)c1C,11
Cc1cc(/C=C2/C(=O)NC(=S)N(c3cccc(F)c3)C2=O)c(C)n1-c1ccccc1,14
O=c1/c(=C\c2cc(Cl)cc(Cl)c2O)sc2n1C(c1ccc(Cl)cc1Cl)C1=C(N=2)c2ccccc2CC1 (stereo not given),35*
Cc1ccc(C(=O)NC2CCCC2)cc1NS(C)(=O)=O,1
Cc1nn(CC(=O)Nc2sc3c(c2C(N)=O)CCCCC3)c(C)c1[N+](=O)[O-],5
Cc1ccc2c(c1)-c1c(c(C(=O)N3CCN(c4cc(C)ccc4C)CC3)nn1C)CS2,44*
CCN1C(=O)/C(=C/c2ccc(OC)c(OC)c2)N=C1SCC(=O)NC1CCCCC1,0
O=C(O)c1cc(NC2(c3ccccc3)C(=O)c3ccccc3C2=O)ccc1Cl,-2
C=CCc1cc(/C=C2/C(=O)N(c3nc(C)c(C(=O)OCC)s3)N=C2C)cc(OCC)c1OCc1ccccc1C#N,-4
O=C1NC2(CCCC2)C(=O)N1CCS(=O)(=O)Oc1ccc(Cl)cc1,5
COC(=O)c1ccccc1NC(=O)COc1ccc(C2CCCCC2)cc1,-4
CC(C)(C)c1ccc(-c2n[nH]c(=S)n2-c2ccccc2)cc1,-5
CCCCCCOc1ccc(/C(CCCCC/C(=N\O)c2ccc(OCCCCCC)cc2)=N\O)cc1,-3
CCOC(=O)c1ccc(N=C2S/C(=C/c3cc(OC)c(OC)c(OC)c3)C(=O)N2CC)cc1,4
OC(C#CC12CC3CC(CC(C3)C1)C2)c1ccccn1 (stereo not given),12
CC1(C)CC(=O)C2C(=NC3=NC(=O)NC(=O)C3C2c2ccc(Cl)cc2Cl)C1 (stereo not given),5
CCOC(=O)c1c(C(=O)OCC)c(C)n(-c2ccccc2C(=O)O)c1C,36*
CCOC(=O)c1sc(N2C(=O)C=CC2=O)c(C#N)c1C,72*
O=C(O)CNC(=O)COc1ccc(Br)cc1,-5
CC1(CC(=O)O)Sc2ccccc2NC1=O (stereo not given),-2
CCc1ccc(/C=C2\C(=O)NN(c3ccc(Cl)c(Cl)c3)C2=O)cc1,81*
COc1cc(Cl)cc(/C=C2/C(=O)NN(c3ccc(F)c(Cl)c3)C2=O)c1O,94*
CCOc1cc(/C=C2\C(=O)NN(c3ccccc3)C2=O)cc(Br)c1OCc1cccc(C)c1,2
O=C(CSc1nc2ccccc2s1)Nc1nc2c(ccc3ccccc32)s1,1
SMILES,ROC1-CUL1 inh
CC1=NN(c2nc(-c3ccc(Br)cc3)cs2)C(=O)C1N=Nc1ccc(Oc2ccccc2)cc1 (stereo not given),1
CCC1c2c(ccc3ccccc23)OC(=O)C1C(=O)Nc1ccc(C)cc1 (stereo not given),-6
O=C(c1ccc(O)c(NC(=O)c2cccc3ccccc23)c1)c1ccc(O)c(NC(=O)c2cccc3ccccc23)c1,3
CCSc1nnc2c(n1)OC(c1ccc(Cl)c([N+](=O)[O-])c1)Nc1ccccc1-2 (stereo not given),2
COC(=O)C1OC(S(=O)(=O)c2ccccc2)C(OC(C)=O)C(OC(C)=O)C1OC(C)=O (stereo not given),-1
COc1ccc(CC2(CCC(=O)NCCC3COc4ccccc4O3)CCC(=O)N2)c(F)c1 (stereo not given),1
COc1ccccc1-n1c(O)c(C=C2C=Nc3ccccc32)c(=O)[nH]c1=S,15
Cc1ccc2c(c1)CN(CCNC(=O)C1=CCCC1)CC(C)O2 (stereo not given),11
CCN(CC)c1ccc(/C=C2\C(=O)NC(=S)N(c3ccc(Br)cc3)C2=O)cc1,28*
CC(CNc1ccc(Oc2ccccc2)cc1)C(=O)O (stereo not given),-12
Nc1nc2cc(N)c(N)cc2s1,93*
CC(C)CCCC(C)C1CCC2C3CC([N+](=O)[O-])=C4C[C@@H](Cl)CCC4(C)C3CCC12C (stereo not given in full),-3
CCC(C)NC(=O)c1c2nc3ccccc3nc2n2c1[nH]c(=O)c1ccccc12 (stereo not given),53*
O=C1c2ccccc2C(=O)N1CC#Cc1ccccc1,-7
O=C1/C(=C/c2ccc(Cl)cc2)COc2ccc3ccccc3c21,15
Nc1nc2cc3nsnc3cc2s1,0
CSc1ncc(CNCC2(N3CCCCC3)Cc3ccccc3C2)cn1,2
COc1ccc2ccc3c4ccccc4c(OC)cc3c2c1,1
CC1C(=NC(=O)CSc2nnc(-c3ccccc3)n2-c2ccccc2)C(=O)N(c2ccccc2)N1C (stereo not given),-3
O=c1/c(=C/c2ccccc2O)sc2n1C(c1cccs1)C1=C(N=2)c2ccccc2CC1 (stereo not given),-6
COc1ccc(OC)c(NC(=O)c2c(NCc3sccc3C)sc3c2CCCCC3)c1,3
O=C1NC(=O)C(=Cc2cc(Cl)c(OCc3ccc(C(=O)O)cc3)c(Cl)c2)C(=O)N1,-2
CN(C)c1ccc(/C=C2/OC(=S)NC2=S)cc1,26*
CCOc1ccc2nc(N)sc2c1,-3
Cc1ccc(N2NC(=O)/C(=C/c3ccccc3OCc3ccccc3)C2=O)cc1Cl,8
Oc1c(I)cc(I)cc1C1c2sc3ccccc3c2Oc2c1sc1ccccc21,7
O=C(/C=C/c1ccco1)NCc1cccc(CNC(=O)/C=C/c2ccco2)c1,97*
Cc1ccc(-n2c(-c3ccccc3)cc(-c3ccccc3)nc2=O)cc1,-10

# Assay outcomes (PubChem)
